Results: PubChem BioAssay AID1159580 (chemical genetic matrix, 2015)
Where “and” joins values, the source holds several entries; their conditions need not be identical. Equal entries are not always repeated. Out of some 5,500 compounds screened, about 2,000 (36%) were called active. About 18% were inconclusive and are not listed. No stated cut-off is given here; in the data, active means normalized growth mostly below about 0.91 (no sharp cut-off); inconclusive means no clear call, values can overlap the other calls; inactive means mostly above about 0.92. The list shows a part of the results.

Assay: chemical genetic growth profiling, strain panel (AID 1159580);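 further: tested at 20 µM; growth read once vehicle control cultures reached saturation at 30 °C; 1 = growth at the plate median or of vehicle wells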
Settings: S. cerevisiae deletion strains, growth OD

Measured: normalized growth

COC(=O)C[C@H]1C(C)(C)[C@@H](OC(C)=O)[C@@H]2CC3C4CC(=O)O[C@@H](c5ccoc5)[C@]4(C)CCC3[C@@]1(C)C2=O (some centres not stated)
inactive: locus YAL013W, strain DEP1, stronger effect = lower value 1 | locus YAL021C, strain ccr4, stronger effect = lower value 0.979 | locus YAL026C, strain drs2, stronger effect = lower value 1.01 | locus YAL030W, strain snc1, stronger effect = lower value 1 | locus YBL061C, strain skt5, stronger effect = lower value 1.02 | locus YBR009C, strain hhf1, stronger effect = lower value 0.988 | locus YBR021W, strain FUR4, stronger effect = lower value 0.965 | locus YBR023C, strain chs3, stronger effect = lower value 1.02 | locus YBR171W, strain sec66, stronger effect = lower value 1.03 | locus YBR229C, strain ROT2, stronger effect = lower value 0.999 | locus YBR231C, strain swc5, stronger effect = lower value 1.01 | locus YBR279W, strain paf1, stronger effect = lower value 1.01 | locus YCL011C, strain gbp2, stronger effect = lower value 1 | locus YCL016C, strain dcc1, stronger effect = lower value 1.01 | locus YCL029C, strain bik1, stronger effect = lower value 0.973 | locus YCL069W, strain vba3, stronger effect = lower value 1.01 | locus YCR088W, strain abp1, stronger effect = lower value 1.01 | locus YDL005C, strain med2, stronger effect = lower value 1.01 | locus YDL035C, strain GPR1, stronger effect = lower value 0.995 | locus YDL040C, strain nat1, stronger effect = lower value 1.01 | locus YDL074C, strain BRE1, stronger effect = lower value 0.985 | locus YDL101C, strain DUN1, stronger effect = lower value 1.02 | locus YDL134C, strain PPH21, stronger effect = lower value 1.04 | locus YDL185W, strain tfp1, stronger effect = lower value 1.02 | locus YDL192W, strain arf1, stronger effect = lower value 0.989 | locus YDR001C, strain nth1, stronger effect = lower value 1.01 | locus YDR069C, strain doa4, stronger effect = lower value 1.01 | locus YDR101C, strain arx1, stronger effect = lower value 0.996 | locus YDR137W, strain rgp1, stronger effect = lower value 1.01 | locus YDR159W, strain sac3, stronger effect = lower value 1.03 | locus YDR162C, strain NBP2, stronger effect = lower value 1.01 | locus YDR195W, strain ref2 0.98 | locus YDR297W, strain sur2, stronger effect = lower value 0.999 | locus YDR318W, strain mcm21, stronger effect = lower value 1.01 | locus YDR334W, strain swr1, stronger effect = lower value 1.01 | locus YDR335W, strain msn5, stronger effect = lower value 1.04 | locus YDR388W, stronger effect = lower value 1.02 | locus YDR392W, strain spt3, stronger effect = lower value 1.02 | locus YDR502C, strain sam2, stronger effect = lower value 1.04 | locus YEL003W, strain gim4, stronger effect = lower value 1.01 | locus YEL037C, strain rad23, stronger effect = lower value 1.01 | locus YEL061C, strain CIN8 (second series), stronger effect = lower value 1.01 | locus YEL061C, strain CIN8, stronger effect = lower value 0.995 | locus YER015W, strain faa2, stronger effect = lower value 1 | locus YER016W, strain bim1, stronger effect = lower value 1.01 | locus YER110C, stronger effect = lower value 1.02 | locus YER111C, strain swi4, stronger effect = lower value 1.02 | locus YER155C, strain BEM2 (second series), stronger effect = lower value 1.03 | locus YER155C, strain BEM2, stronger effect = lower value 1 | locus YER167W, strain BCK2, stronger effect = lower value 0.996 | locus YFR010W, strain ubp6, stronger effect = lower value 1 | locus YGL078C, strain dbp3, stronger effect = lower value 1.01 | locus YGL086W, strain mad1, stronger effect = lower value 1.01 | locus YGL167C, strain pmr1, stronger effect = lower value 1.02 | locus YGL173C, strain kem1, stronger effect = lower value 1.02 | locus YGL227W, strain vid30, stronger effect = lower value 1.02 | locus YGL240W, strain doc1, stronger effect = lower value 1.03 | locus YGL248W, strain PDE1, stronger effect = lower value 1.04 | locus YGL253W, strain hxk2, stronger effect = lower value 1.01 | locus YGR135W, strain pre9, stronger effect = lower value 1.07 | locus YGR252W, strain gcn5, stronger effect = lower value 1.05 | locus YHR013C, strain ard1, stronger effect = lower value 1.02 | locus YHR027C, strain rpn1, stronger effect = lower value 1.02 | locus YHR030C, strain SLT2, stronger effect = lower value 0.994 and 1.02 | locus YHR079C, strain IRE1 (second series), stronger effect = lower value 1.01 | locus YHR079C, strain IRE1, stronger effect = lower value 1.01 | locus YHR094C, strain hxt1, stronger effect = lower value 1.01 | locus YHR129C, strain ARP1, stronger effect = lower value 1.01 | locus YHR142W, strain chs7, stronger effect = lower value 0.997 | locus YHR200W, strain rpn10, stronger effect = lower value 1 | locus YIL066C, strain RNR3, stronger effect = lower value 0.997 | locus YIL073C, strain SPO22, stronger effect = lower value 1.01 | locus YIL125W, strain kgd1, stronger effect = lower value 1 | locus YIR030C, strain dcg1, stronger effect = lower value 1.01 | locus YJL092W, strain hpr5, stronger effect = lower value 1.01 | locus YJL095W, strain BCK1 (second series), stronger effect = lower value 1 | locus YJL095W, strain BCK1, stronger effect = lower value 1.04 and 1.01 | locus YJL115W, strain asf1, stronger effect = lower value 1.01 | locus YJL129C, strain trk1, stronger effect = lower value 1.01 | locus YJL134W, strain LCB3, stronger effect = lower value 0.99 | locus YJL154C, strain vps35, stronger effect = lower value 1 | locus YJL164C, strain tpk1, stronger effect = lower value 1 | locus YJL166W, strain qcr8, stronger effect = lower value 0.999 | locus YJL168C, strain set2, stronger effect = lower value 1.02 | locus YJL187C, strain SWE1 (second series), stronger effect = lower value 1.05 | locus YJR066W, strain TOR1, stronger effect = lower value 0.963 | locus YKL009W, strain mrt4, stronger effect = lower value 0.998 | locus YKL068W, stronger effect = lower value 1.01 | locus YKL085W, strain MDH1 (second series), stronger effect = lower value 1 | locus YKL085W, strain MDH1, stronger effect = lower value 1 | locus YKL160W, strain elf1, stronger effect = lower value 1.02 | locus YKL190W, strain CNB1, stronger effect = lower value 1 | locus YKR001C, strain vps1, stronger effect = lower value 0.995 | locus YKR026C, strain gcn3, stronger effect = lower value 1.01 | locus YKR091W, strain srl3, stronger effect = lower value 1.01 | locus YLL001W, strain dnm1, stronger effect = lower value 1.01 | locus YLL026W, stronger effect = lower value 1 | locus YLL041C, strain sdh2, stronger effect = lower value 1 | locus YLR027C, strain aat2, stronger effect = lower value 0.999 | locus YLR039C, strain RIC1, stronger effect = lower value 0.993 | locus YLR058C, strain SHM2, stronger effect = lower value 1.02 | locus YLR102C, strain apc9, stronger effect = lower value 1.02 | locus YLR113W, strain HOG1, stronger effect = lower value 0.988 | locus YLR221C, strain rsa3, stronger effect = lower value 0.999 | locus YLR258W, strain gsy2, stronger effect = lower value 1.01 | locus YLR262C, strain YPT6 (second series), stronger effect = lower value 0.955 | locus YLR268W, strain sec22, stronger effect = lower value 0.985 | locus YLR320W, strain mms22, stronger effect = lower value 1.02 | locus YLR342W, strain FKS1, stronger effect = lower value 1 | locus YLR357W, strain rsc2, stronger effect = lower value 1.03 | locus YLR370C, strain arc18, stronger effect = lower value 1.02 | locus YLR371W, strain rom2, stronger effect = lower value 0.989 | locus YLR384C, strain iki3, stronger effect = lower value 1.02 | locus YLR418C, strain cdc73, stronger effect = lower value 1.04 | locus YML016C, strain PPZ1, stronger effect = lower value 1.01 | locus YML032C, strain rad52, stronger effect = lower value 0.994 | locus YML120C, strain ndi1, stronger effect = lower value 1.02 | locus YML124C, strain tub3, stronger effect = lower value 1.01 | locus YMR058W, strain fet3, stronger effect = lower value 1.01 | locus YMR078C, strain ctf18, stronger effect = lower value 1.02 | locus YMR125W, strain sto1, stronger effect = lower value 1.01 | locus YMR129W, stronger effect = lower value 0.999 | locus YMR205C, strain PFK2, stronger effect = lower value 1 | locus YMR223W, strain ubp8, stronger effect = lower value 1.01 | locus YMR231W, strain pep5, stronger effect = lower value 1.01 | locus YMR307W, strain GAS1, stronger effect = lower value 0.876 | locus YNL067W, strain RPL9B, stronger effect = lower value 1.05 | locus YNL071W, strain lat1, stronger effect = lower value 1.02 | locus YNL183C, strain NPR1, stronger effect = lower value 0.981 | locus YNL209W, strain ssb2, stronger effect = lower value 0.996 | locus YNL233W, strain BNI4, stronger effect = lower value 0.988 | locus YNL248C, strain rpa49, stronger effect = lower value 1 | locus YNL250W, strain rad50, stronger effect = lower value 1.04 | locus YNL271C, strain bni1, stronger effect = lower value 1.01 | locus YNL298W, strain CLA4, stronger effect = lower value 1.01 | locus YNL307C, strain MCK1, stronger effect = lower value 1.03 | locus YNL322C, strain KRE1 (second series), stronger effect = lower value 1.02 | locus YNR049C, strain mso1, stronger effect = lower value 0.996 | locus YNR052C, strain pop2, stronger effect = lower value 1.04 | locus YOL012C, strain htz1 0.967 | locus YOL147C, strain pex11, stronger effect = lower value 1.01 | locus YOR001W, strain rrp6, stronger effect = lower value 1.01 | locus YOR061W, strain CKA2, stronger effect = lower value 0.992 | locus YOR069W, strain VPS5, stronger effect = lower value 1 | locus YOR070C, strain gyp1, stronger effect = lower value 1.01 | locus YOR080W, strain dia2, stronger effect = lower value 1.01 | locus YOR083W, strain WHI5, stronger effect = lower value 1.02 | locus YOR106W, strain vam3, stronger effect = lower value 0.988 | locus YOR136W, strain idh2, stronger effect = lower value 1.02 | locus YOR144C, strain elg1, stronger effect = lower value 1.02 | locus YOR184W, strain ser1, stronger effect = lower value 0.973 | locus YOR231W, strain MKK1, stronger effect = lower value 1.01 | locus YOR265W, strain rbl2, stronger effect = lower value 1.01 | locus YOR270C, strain vph1, stronger effect = lower value 0.902 | locus YOR290C, strain snf2, stronger effect = lower value 1.02 | locus YOR316C, strain cot1, stronger effect = lower value 1.02 | locus YPL051W, strain arl3, stronger effect = lower value 1.02 | locus YPL078C, strain atp4, stronger effect = lower value 1.03 | locus YPL106C, strain sse1, stronger effect = lower value 1.02 | locus YPL240C, strain hsp82, stronger effect = lower value 1 | locus YPL241C, strain CIN2, stronger effect = lower value 0.988 | locus YPL256C, strain CLN2, stronger effect = lower value 0.996 | locus YPR119W, strain clb2, stronger effect = lower value 1.01 | locus YPR141C, strain kar3, stronger effect = lower value 1.01 | locus YPR163C, strain tif3, stronger effect = lower value 1.03 | locus YPR167C, strain met16, stronger effect = lower value 1.02 | strain wtn01, stronger effect = lower value 1
